Compound activity: PubChem BioAssay, National Center for Advancing Translational Sciences (NCATS)
Only some compounds are listed: those with a hit (about 6.2% of all), similar ones and a draw of the others.
Luc counter: Counterscreen for Luciferase (Kinase-Glo TM) Inhibition; Luciferin 4-monooxygenase (Photuris pensylvanica), Q27757; Kinase-Glo luciferase, ATP luminescence, 8 min; Potency, µM (series often up to 38.3 µM), for the others: at the top dose activity change, negative = inhibition, hits mostly inhibitors; 200,000 compounds, 0.28% hits; AID 1379, 2008; further: nearly all actives have a fitted effect of over 60% in size
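Luminescence was the read-out, taken after 8-minute incubation at ambient temperature. Luciferase turned over luciferin with 10 uM ATP in imidazole pH 7.2 buffer containing KCl, MgCl2, Tween 20 and BSA.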
RORgamma inh: qHTS for inhibitors of ROR gamma transcriptional activity; Nuclear receptor ROR-gamma (Mus musculus), P51450; Drosophila S2 Gal4-RORgamma UAS-luciferase reporter, 20 h; Potency, µM (doses to about 53.6 µM), inactives show at the highest dose activity change, negative = inhibition, hits mostly inhibitors; 310,000 compounds, 5.4% hits; AID 2551, 2010; further: nearly all actives have a fitted effect of over 60% in size
Target sequence (P51450 whole entry, looked up, the tested form may be a part): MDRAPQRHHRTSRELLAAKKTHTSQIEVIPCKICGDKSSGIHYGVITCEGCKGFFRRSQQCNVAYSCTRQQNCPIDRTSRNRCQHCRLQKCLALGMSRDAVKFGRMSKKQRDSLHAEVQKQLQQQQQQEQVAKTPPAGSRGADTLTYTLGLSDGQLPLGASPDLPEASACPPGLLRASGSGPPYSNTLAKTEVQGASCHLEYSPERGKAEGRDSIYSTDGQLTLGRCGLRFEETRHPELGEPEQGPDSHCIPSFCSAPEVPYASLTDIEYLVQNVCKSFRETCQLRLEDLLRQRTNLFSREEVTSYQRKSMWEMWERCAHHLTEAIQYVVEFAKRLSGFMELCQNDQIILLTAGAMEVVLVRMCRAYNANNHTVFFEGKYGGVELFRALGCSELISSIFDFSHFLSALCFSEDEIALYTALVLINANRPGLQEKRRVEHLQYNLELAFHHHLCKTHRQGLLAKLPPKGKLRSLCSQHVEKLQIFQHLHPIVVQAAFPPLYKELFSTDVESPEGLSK
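In this cell-based reporter format, copper sulfate (700 uM final) drives Gal4–ROR gamma fusion expression from a metallothionein promoter in Drosophila Schneider cells; compounds preincubated 1 hr, reporter read after 20 hr at ambient temperature.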
Gal4-VP16 FLuc: VP16 counterscreen qHTS for inhibitors of ROR gamma transcriptional activity | Drosophila S2 Gal4-VP16 UAS-luciferase, luminescence, 20 h | Potency, µM (doses to about 53.6 µM), for inactives: at the top dose activity, negative = inhibition, most hits filed as inhibitors | 310,000 compounds, 3.5% hits | AID 2546, 2010;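 further: Gal4-VP16 expression switched on by copper sulfate through the metallothionein promoter; nearly all actives have a fitted effect of over 50% in size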
* hit, by the source's call; [ ] = remark or other dose. The call rests on the fitted dose curve; in most records, active means well fitted curve in the direction sought with a large enough effect; inconclusive means small, poorly fitted or top-dose-only effect, or another doubt; inactive means no such curve, though single readings can be large; an effect the other way counts as inactive or inconclusive. On the % scale 0 is the no-effect control and ±100 the full control effect; potency means the concentration at half of the fitted maximal effect.

Screening Cc1ccc(NC(=S)N2CCN(CCN3C(=O)c4cccc5cccc(c45)C3=O)CC2)cc1 returned Luc counter 5%, RORgamma inh 7.1µM* and Gal4-VP16 FLuc inconclusive.
`Cc1ncoc1C(=O)Nc1nccs1` gave RORgamma inh 4% and Gal4-VP16 FLuc -2%.
CC(=O)N(O)C/C=C/c1cccc(Oc2ccccc2)c1 was read as RORgamma inh inconclusive and Gal4-VP16 FLuc 3%.
Cc1ccccc1C([O-])=Nc1ccc[n+](-c2nc3ccccc3nc2NS(=O)(=O)c2ccccc2)c1 was read as RORgamma inh 42% and Gal4-VP16 FLuc 6%.
Screening COc1cccc(-c2cncnc2NC2CCNCC2)c1 returned RORgamma inh 11% and Gal4-VP16 FLuc 7%.
CC(=O)OC1C[C@@]2(C)C(c3ccoc3)OC(=O)C3O[C@@]32[C@]2(C)C(OC(C)=O)CC3C(C)(C)C(OC(C)=O)CC(OC(C)=O)[C@@]3(C)C12 (stereo not given in full) was read as Luc counter 1%, RORgamma inh 17% and Gal4-VP16 FLuc -3%.
`COc1ccc(N2CCN(C(=O)NCc3ccc(OC)c(OC)c3)CC2)cc1` gave RORgamma inh 18% and Gal4-VP16 FLuc -18%.
Screening CCCc1nnc(SCC(=O)O)n1/N=C/c1ccc2c(c1)OCO2 returned Luc counter -1%, RORgamma inh 2% and Gal4-VP16 FLuc -6%.
For O=C(c1ccc2c3c(cccc13)CC2)C1CCCN(Cc2ccc(OCCO)cc2)C1 (stereo not given) the results were Luc counter -7%, RORgamma inh -22% and Gal4-VP16 FLuc -3%.
For CCS(=O)(=O)c1ncc(Cl)c(C(=O)Nc2ccccc2OC)n1 the results were RORgamma inh inconclusive and Gal4-VP16 FLuc 1.4µM*.
Screening CN(C)CCCN(C(=O)c1ccc(S(=O)(=O)N(C)Cc2ccccc2)cc1)c1nc2cc3c(cc2s1)OCO3 returned RORgamma inh 8.9µM* and Gal4-VP16 FLuc inconclusive.
COc1ccc(C2=NN(CCC(=O)NCc3cccs3)C(=O)CC2)cc1 was read as Luc counter 1%, RORgamma inh -5% and Gal4-VP16 FLuc 27%.
Cc1cc(SCC(=O)c2cccs2)n2nc(C)c(-c3ccc(Cl)cc3)c2n1 was read as Luc counter -2%, RORgamma inh 1µM* and Gal4-VP16 FLuc inconclusive.
`CCC(=O)Nc1nc2ccc(NC(=O)COc3ccccc3)cc2s1` gave RORgamma inh -17% and Gal4-VP16 FLuc 9%.
Cc1cccc(-n2ccnc2SCC(=O)Nc2nnc(C)s2)c1 was read as Luc counter 0%, RORgamma inh -26% and Gal4-VP16 FLuc 4%.
Nc1nc(CCl)nc(Nc2cccc3ccccc23)n1 was read as RORgamma inh 11µM* and Gal4-VP16 FLuc 10µM*.
Screening CCOc1ccccc1OCC(=O)NC1CCCCC1 returned Luc counter 0%, RORgamma inh -11% and Gal4-VP16 FLuc 12%.
For Cc1cc(N2CCCC2)nc2ccc(NC(=S)NCCCN3CCC(C)CC3)cc12 the results were Luc counter 0%, RORgamma inh -12% and Gal4-VP16 FLuc -10%.
Screening COc1ccccc1CNC(=O)c1cc(-c2ccncc2)nc2c(Cl)cccc12 returned RORgamma inh -15% and Gal4-VP16 FLuc -3%.
Screening Cn1c(=O)c2c(nc(Br)n2C/C=N/NC(N)=S)n(C)c1=O returned RORgamma inh 5µM* and Gal4-VP16 FLuc -26%.
Screening O=c1c(-c2ccc(Cl)cc2)nc2cnc(N3CCOCC3)nc2n1Cc1ccc(F)cc1 returned RORgamma inh -32% and Gal4-VP16 FLuc 1%.
`COc1ccc(/C=N/n2c(COc3ccccc3)n[nH]c2=S)cc1OC` gave RORgamma inh 5µM* and Gal4-VP16 FLuc -3%.
For Cc1ccc(C)c(NS(=O)(=O)c2ccccc2C)c1 the results were RORgamma inh -18% and Gal4-VP16 FLuc -8%.
